Source: PubChem
An excerpt weighted towards active compounds, which were near 2.6% of everything screened.
TROY signal inh – blocks TROY-dependent signaling in reporter cells; Q293 LMP1-TROYcd NF-kB luciferase reporter, 4 h; inhibition, % at 10 µM; 360,000 compounds, 0.98% hits; AID 1347056;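 active means compounds whose plate-normalised and pattern-corrected inhibition of the luciferase reporter signal at the single screening dose is 50% or more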
aDG glyco act – alpha-DG glycosylation activation; AID 624168; Pro5-aDG cells, alpha-DG glycosylation AlphaScreen (IIH6); 0% Pro5, 100% B10-LARGE cell signal; activation, % at 10 µM; 360,000 compounds, 0.22% hits;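 active means activation of at least 8% versus controls, or a plate z-score of at least 8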;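 further: Pro5 are CHO cells carrying HIG-tagged alpha-DG that lacks glycosylation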
EBV LMP1 NFkB – reduces LMP1-driven NF-kappaB luciferase signal; LMP1-induced NF-kappaB luciferase reporter cells, luminescence; inhibition, % at 12.5 µM; 350,000 compounds, 0.69% hits; in the data active means inhibition above about 41%
TWEAK-Fn14 inh – blocks TWEAK-Fn14 interaction in a reporter cell assay | TWEAK-stimulated Fn14 reporter cells, luciferase luminescence, 8 h | inhibition, % at 10 µM | 360,000 compounds, 2% hits | AID 1159606; in the data active means inhibition above about 50%
HSP90 refold inh – inhibitors of HSP90 luciferase refolding in rabbit reticulocyte lysate | luciferase refolding luminescence, 3 h | inhibition, % at 5.6 µM | 290,000 compounds, 0.91% hits | AID 1789;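 active means inhibition above the screen-wide mean plus 3 SD, computed separately per campaign, cut at about 16% in these data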;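 further: inhibitors lower the luminescence because luciferase stays unfolded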
LGR2 antag – Drosophila LGR2 receptor signaling inhibition. HEK293 LGR2, CRE-luciferase, bursicon-stimulated, 4 h. inhibition, % at 9.99 µM. 380,000 compounds, 0.35% hits;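 active means drop in luminescence signal, shown as inhibition above about 50% in the replicate tests, limit read from the data, passing the limit was not always enough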;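 further: agonist challenge used bursicon conditioned medium at about half maximal strength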
Numbers stand for hits.

Clc1ccc(-c2csc(NNC3=NCCCCC3)n2)cc1 was read as TROY signal inh inactive, aDG glyco act inactive, EBV LMP1 NFkB inactive, TWEAK-Fn14 inh inactive and HSP90 refold inh inactive.
For COc1ccc(/C=N/NC(=O)c2ccoc2C)cc1COc1c(C)cccc1C the results were TROY signal inh inactive, aDG glyco act inactive, EBV LMP1 NFkB inactive, TWEAK-Fn14 inh 74 and HSP90 refold inh inactive.
`O=C(Cc1ccccc1Cl)Nc1cccc(S(=O)(=O)N2CCCCCC2)c1` gave TROY signal inh inactive, aDG glyco act inactive, EBV LMP1 NFkB inactive, TWEAK-Fn14 inh inactive and LGR2 antag inactive.
COC(=O)c1ccc(COc2cccn3c(N(C)C(=O)CCC4CCCC4)c(C)nc23)cc1 was read as TROY signal inh inactive, aDG glyco act inactive, TWEAK-Fn14 inh 52 and LGR2 antag inactive.
`CC(C1CC1)N(Cc1ccccc1)C(=S)Nc1ccccc1Cl` (stereo not drawn) gave TROY signal inh 86, aDG glyco act inactive, EBV LMP1 NFkB inactive, TWEAK-Fn14 inh inactive, HSP90 refold inh inactive and LGR2 antag inactive.
O=C(Nc1ccc(C(O)(C(F)(F)F)C(F)(F)F)cc1)c1ccc(Cl)c([N+](=O)[O-])c1 was read as TROY signal inh 50, aDG glyco act inactive, EBV LMP1 NFkB inactive, TWEAK-Fn14 inh 62, HSP90 refold inh inactive and LGR2 antag inactive.
`COc1ccc(-c2nc3ccccc3c(=O)[nH]2)cc1` gave TROY signal inh inactive, aDG glyco act inactive, EBV LMP1 NFkB inactive, TWEAK-Fn14 inh inactive, HSP90 refold inh inactive and LGR2 antag inactive.
For Cc1ccsc1/C=N/NC(=O)CSCc1ccc(Cl)cc1 the results were TROY signal inh inactive, aDG glyco act inactive, EBV LMP1 NFkB inactive, TWEAK-Fn14 inh inactive, HSP90 refold inh inactive and LGR2 antag inactive.
O=C1/C(=C\c2cccc([N+](=O)[O-])c2O)SC(=S)N1Cc1ccccc1 was read as TROY signal inh inactive, aDG glyco act inactive, EBV LMP1 NFkB inactive, TWEAK-Fn14 inh 69, HSP90 refold inh inactive and LGR2 antag inactive.
For CCCNC(=O)N1CC2(CN(C(=O)Nc3cccc(F)c3)C2)c2c(n(C)c3cc(OC)ccc23)[C@@H]1CO the results were LGR2 antag inactive.
COc1ccc(-n2ncc3c(NCc4cccnc4)ncnc32)cc1 was read as TROY signal inh inactive, aDG glyco act inactive, EBV LMP1 NFkB inactive, TWEAK-Fn14 inh inactive, HSP90 refold inh inactive and LGR2 antag inactive.
For Cn1cnc(CCNC(=O)C[C@H]2CC[C@@H]3[C@H](COC[C@H](O)CN3C(=O)Nc3ccc(C(F)(F)F)cc3)O2)c1 the results were LGR2 antag inactive.
O=C(CN1CCOCC1)NCC[C@H]1CC[C@H](NC(=O)Nc2ccc(C(F)(F)F)cc2)[C@@H](CO)O1 was read as LGR2 antag inactive.
Oc1ccc(C[C@H]2CNC(=S)N2CC2CCCN2C[C@H](Cc2ccccc2)N2C[C@H](Cc3ccc(O)cc3)N(CCc3ccccc3)C2=S)cc1 (stereo partly drawn) was read as TROY signal inh inactive, aDG glyco act inactive, EBV LMP1 NFkB inactive, TWEAK-Fn14 inh 58 and LGR2 antag inactive.
Screening COc1cc([C@@H]2c3cc4c(cc3[C@H](O)[C@H]3COC(=O)[C@H]23)OCO4)cc(OC)c1OC returned TROY signal inh inactive, aDG glyco act inactive, EBV LMP1 NFkB inactive, TWEAK-Fn14 inh inactive, HSP90 refold inh inactive and LGR2 antag inactive.
For CCCNC(=O)N(C)C[C@H]1Oc2cc(-c3ccccc3F)ccc2S(=O)(=O)N([C@@H](C)CO)C[C@@H]1C the results were LGR2 antag inactive.
Screening C(=N\Nc1nc2ccccc2[nH]1)/c1cccc2nccnc12 returned TROY signal inh inactive, aDG glyco act inactive, EBV LMP1 NFkB 47.0, TWEAK-Fn14 inh inactive, HSP90 refold inh inactive and LGR2 antag inactive.
Screening O=C(O)c1ccccc1-c1ccccc1C(=O)Nc1ccc(F)cc1 returned TROY signal inh inactive, aDG glyco act inactive, EBV LMP1 NFkB inactive, TWEAK-Fn14 inh inactive, HSP90 refold inh inactive and LGR2 antag inactive.
For CCC(CC)C(=O)Nc1cccc(C(=O)Nc2ccc(S(=O)(=O)Nc3ccc(C)cc3)cc2)c1 the results were TROY signal inh 54, aDG glyco act inactive, EBV LMP1 NFkB inactive, TWEAK-Fn14 inh inactive, HSP90 refold inh inactive and LGR2 antag inactive.
O=C(Nc1ccc2c(c1)OCCO2)c1ccc(Cl)c(Cl)c1 was read as TROY signal inh inactive, aDG glyco act inactive, EBV LMP1 NFkB inactive, TWEAK-Fn14 inh inactive, HSP90 refold inh inactive and LGR2 antag inactive.
S=C(Nc1ccc(Cl)c(Cl)c1)NC1CCCCC1 was read as TROY signal inh inactive, aDG glyco act inactive, EBV LMP1 NFkB inactive, TWEAK-Fn14 inh 63, HSP90 refold inh inactive and LGR2 antag inactive.
